This passage reports binding signal results from article PMC7862700, “An all-to-all approach to the identification of sequence-specific readers for epigenetic DNA modifications on cytosine”.

Common to all, as to experiment: DAPPL (digital affinity profiling via proximity ligation, sequencing); 10 mM Tris-HCl pH 7.5, 50 mM NaCl, 1 mM DTT, 4% glycerol, room temperature, 30 min; GST-TFs on glutathione beads, 16-mer random dsDNA library, 0.1% formaldehyde crosslink after washing; high values mean tight binding
Settings in all cases: protein: recombinant; tags: N-terminal GST; dsDNA, one strand shown

For experiment [1], the target named is T1, ERF (Homo sapiens, UniProt P50548 1-548).
T1 sequence: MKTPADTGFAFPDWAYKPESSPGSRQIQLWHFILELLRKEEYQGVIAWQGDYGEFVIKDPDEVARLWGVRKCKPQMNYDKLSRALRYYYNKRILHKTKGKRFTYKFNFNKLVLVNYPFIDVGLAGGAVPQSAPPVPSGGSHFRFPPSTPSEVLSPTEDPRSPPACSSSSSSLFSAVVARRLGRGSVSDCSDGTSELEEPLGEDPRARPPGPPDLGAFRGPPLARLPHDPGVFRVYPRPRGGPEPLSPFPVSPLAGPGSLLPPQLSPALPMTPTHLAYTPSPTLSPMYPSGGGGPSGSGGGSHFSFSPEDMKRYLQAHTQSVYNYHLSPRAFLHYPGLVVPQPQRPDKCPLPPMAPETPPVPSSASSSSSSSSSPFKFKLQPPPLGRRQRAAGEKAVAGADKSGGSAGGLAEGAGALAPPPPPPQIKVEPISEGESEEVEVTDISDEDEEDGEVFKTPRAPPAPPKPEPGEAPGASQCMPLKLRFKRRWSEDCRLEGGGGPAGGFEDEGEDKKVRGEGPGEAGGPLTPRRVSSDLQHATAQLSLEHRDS
The method in brief: (§1)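 Human transcription factors fused to GST were expressed in yeast, captured on glutathione beads, given DNA barcodes and pooled with a GST-only negative control. Pools were incubated with 200 nmole of a 16-mer random double-stranded DNA library in Tris/NaCl/DTT/glycerol buffer at room temperature for 30 min. They were then washed, crosslinked with 0.1% formaldehyde, proximity-ligated (BsaI/T4 ligase, 1 h, 37 °C), PCR-amplified and sequenced on an Illumina NextSeq500. Binding signal is each 6-mer's read frequency for a factor divided by its frequency for the GST control.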

Experiment [2] deals with T2, ETV3L (Homo sapiens, UniProt Q6ZN32 1-361).
T2 sequence: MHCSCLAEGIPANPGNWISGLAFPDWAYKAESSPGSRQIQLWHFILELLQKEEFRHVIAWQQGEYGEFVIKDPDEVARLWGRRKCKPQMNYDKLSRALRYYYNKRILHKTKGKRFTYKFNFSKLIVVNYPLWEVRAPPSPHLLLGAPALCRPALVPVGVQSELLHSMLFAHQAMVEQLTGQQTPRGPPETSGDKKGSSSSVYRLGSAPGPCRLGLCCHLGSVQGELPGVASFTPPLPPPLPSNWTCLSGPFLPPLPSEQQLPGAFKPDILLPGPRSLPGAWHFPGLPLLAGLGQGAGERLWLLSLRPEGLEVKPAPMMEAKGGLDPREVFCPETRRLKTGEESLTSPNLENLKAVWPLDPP
The method in brief: as §1

The target in experiment [3] is T3, ETS2 (Homo sapiens, UniProt P15036 1-469).
T3 sequence: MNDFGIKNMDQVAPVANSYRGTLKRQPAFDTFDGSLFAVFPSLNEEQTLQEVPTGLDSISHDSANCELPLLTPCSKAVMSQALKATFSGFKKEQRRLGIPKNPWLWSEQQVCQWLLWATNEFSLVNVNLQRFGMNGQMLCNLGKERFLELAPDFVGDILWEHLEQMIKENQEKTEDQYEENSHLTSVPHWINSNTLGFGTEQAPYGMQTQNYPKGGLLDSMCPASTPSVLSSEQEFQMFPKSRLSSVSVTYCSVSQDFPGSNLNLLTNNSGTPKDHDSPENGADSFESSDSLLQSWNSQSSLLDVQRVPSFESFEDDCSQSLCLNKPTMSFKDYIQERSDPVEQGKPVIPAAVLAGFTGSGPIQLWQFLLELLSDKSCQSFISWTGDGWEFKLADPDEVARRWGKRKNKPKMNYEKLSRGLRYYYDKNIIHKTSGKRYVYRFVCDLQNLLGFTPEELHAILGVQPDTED
The method in brief: as §1

The target in experiment [4] is T4, SPDEF (Homo sapiens, UniProt O95238 1-335).
T4 sequence: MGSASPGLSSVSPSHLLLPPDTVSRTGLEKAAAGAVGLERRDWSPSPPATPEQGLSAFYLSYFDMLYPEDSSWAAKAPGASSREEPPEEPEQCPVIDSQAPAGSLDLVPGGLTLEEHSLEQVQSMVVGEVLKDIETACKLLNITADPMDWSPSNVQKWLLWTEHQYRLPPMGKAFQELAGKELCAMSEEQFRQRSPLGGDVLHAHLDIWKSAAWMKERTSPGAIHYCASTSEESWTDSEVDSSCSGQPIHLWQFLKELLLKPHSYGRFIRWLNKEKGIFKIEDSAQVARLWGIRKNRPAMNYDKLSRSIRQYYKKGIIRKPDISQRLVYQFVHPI
The method in brief: as §1

Experiment [5] addresses T5, ETV7 (Homo sapiens, UniProt Q9Y603 1-341).
T5 sequence: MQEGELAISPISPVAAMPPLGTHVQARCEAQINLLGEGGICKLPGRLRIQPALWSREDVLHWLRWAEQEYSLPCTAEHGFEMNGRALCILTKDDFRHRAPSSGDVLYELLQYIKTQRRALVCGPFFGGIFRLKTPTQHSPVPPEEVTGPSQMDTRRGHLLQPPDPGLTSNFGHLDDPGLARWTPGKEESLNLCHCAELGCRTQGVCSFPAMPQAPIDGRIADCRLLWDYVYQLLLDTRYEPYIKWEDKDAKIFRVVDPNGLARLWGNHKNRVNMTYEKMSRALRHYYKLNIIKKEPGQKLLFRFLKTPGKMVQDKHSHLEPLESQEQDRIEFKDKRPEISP
In short, it runs like this: as §1

The target in experiment [6] is T6, ELF5 (Homo sapiens, UniProt Q9UKW6-2 1-255).
T6 sequence: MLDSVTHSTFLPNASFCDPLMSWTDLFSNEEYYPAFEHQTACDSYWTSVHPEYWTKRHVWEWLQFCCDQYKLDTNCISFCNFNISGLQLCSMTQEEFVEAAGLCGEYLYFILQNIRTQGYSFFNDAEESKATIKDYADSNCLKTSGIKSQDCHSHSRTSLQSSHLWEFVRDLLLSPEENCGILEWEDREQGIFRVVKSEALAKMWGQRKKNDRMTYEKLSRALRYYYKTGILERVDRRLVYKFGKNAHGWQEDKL
The method in brief:
as §1

Experiment [7] addresses T7, ETV3 (Homo sapiens, UniProt P41162-2 1-143).
T7 sequence: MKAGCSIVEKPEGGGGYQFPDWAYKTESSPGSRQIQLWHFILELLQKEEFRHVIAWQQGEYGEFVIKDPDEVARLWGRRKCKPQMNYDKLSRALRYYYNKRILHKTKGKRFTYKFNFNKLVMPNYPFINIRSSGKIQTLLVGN
In short, it runs like this: as §1

Experiment [8] concerns the target ETV6 (Homo sapiens, UniProt P41212 1-452). In short, it runs like this: as §1

ETV6, sequence (P41212 whole entry): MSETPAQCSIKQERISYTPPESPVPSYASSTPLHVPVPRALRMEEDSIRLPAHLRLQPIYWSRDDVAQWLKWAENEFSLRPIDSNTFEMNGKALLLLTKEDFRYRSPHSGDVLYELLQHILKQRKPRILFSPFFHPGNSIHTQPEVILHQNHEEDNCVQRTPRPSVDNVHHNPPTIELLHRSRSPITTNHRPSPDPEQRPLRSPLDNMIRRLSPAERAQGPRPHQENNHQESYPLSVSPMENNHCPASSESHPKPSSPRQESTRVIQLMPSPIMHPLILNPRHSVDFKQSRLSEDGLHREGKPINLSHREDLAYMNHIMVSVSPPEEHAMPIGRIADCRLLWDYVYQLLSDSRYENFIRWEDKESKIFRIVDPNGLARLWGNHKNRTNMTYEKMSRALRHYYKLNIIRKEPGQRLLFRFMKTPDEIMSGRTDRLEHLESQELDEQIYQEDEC

For the sequence TCCTCT, the binding signal is 1.68 fold enrichment (6-mer frequency, TF over GST control) in experiment [1]; 1.74 fold enrichment (6-mer frequency, TF over GST control) in experiment [2]; 1.67 fold enrichment (6-mer frequency, TF over GST control) in experiment [3]; 1.58 fold enrichment (6-mer frequency, TF over GST control) in experiment [4]; 1.67 fold enrichment (6-mer frequency, TF over GST control) in experiment [5]; 2.15 fold enrichment (6-mer frequency, TF over GST control) in experiment [6]. Moreover, the binding signal in experiment [7] was 1.63 fold enrichment (6-mer frequency, TF over GST control); in experiment [8] it was 1.64 fold enrichment (6-mer frequency, TF over GST control).

For TTAAGT, the binding signal in experiment [1] is 1.12 fold enrichment (6-mer frequency, TF over GST control); in experiment [2], 1.15 fold enrichment (6-mer frequency, TF over GST control); in experiment [3] it was 1.16 fold enrichment (6-mer frequency, TF over GST control); in experiment [4], 1.31 fold enrichment (6-mer frequency, TF over GST control); in experiment [5], 1.19 fold enrichment (6-mer frequency, TF over GST control); in experiment [6], 1.12 fold enrichment (6-mer frequency, TF over GST control). Moreover, the binding signal in experiment [7] was 1.12 fold enrichment (6-mer frequency, TF over GST control); in experiment [8] it was 1.19 fold enrichment (6-mer frequency, TF over GST control).

As for CCGCCC, the binding signal in experiment [1] is 1.21 fold enrichment (6-mer frequency, TF over GST control); in experiment [2], 1.36 fold enrichment (6-mer frequency, TF over GST control); in experiment [3], 1.29 fold enrichment (6-mer frequency, TF over GST control); in experiment [4] it was 1.27 fold enrichment (6-mer frequency, TF over GST control); in experiment [5] it was 1.19 fold enrichment (6-mer frequency, TF over GST control); in experiment [6], 1.38 fold enrichment (6-mer frequency, TF over GST control). Moreover, the binding signal in experiment [7] was 1.36 fold enrichment (6-mer frequency, TF over GST control); in experiment [8] it was 1.39 fold enrichment (6-mer frequency, TF over GST control).

As to CCCTCC, the binding signal in experiment [1] was 1.58 fold enrichment (6-mer frequency, TF over GST control); in experiment [2] it was 1.31 fold enrichment (6-mer frequency, TF over GST control); in experiment [3] it was 1.51 fold enrichment (6-mer frequency, TF over GST control); in experiment [4] it was 1.36 fold enrichment (6-mer frequency, TF over GST control); in experiment [5], 1.37 fold enrichment (6-mer frequency, TF over GST control); in experiment [6], 1.34 fold enrichment (6-mer frequency, TF over GST control). Moreover, the binding signal in experiment [7] was 1.39 fold enrichment (6-mer frequency, TF over GST control); in experiment [8] it was 1.4 fold enrichment (6-mer frequency, TF over GST control).

With GTAACT, the binding signal is 1.22 fold enrichment (6-mer frequency, TF over GST control) in experiment [1]; 1.28 fold enrichment (6-mer frequency, TF over GST control) in experiment [2]; 1.25 fold enrichment (6-mer frequency, TF over GST control) in experiment [3]; 1.2 fold enrichment (6-mer frequency, TF over GST control) in experiment [4]; 1.12 fold enrichment (6-mer frequency, TF over GST control) in experiment [5]; 1.24 fold enrichment (6-mer frequency, TF over GST control) in experiment [6]. The binding signal in experiment [7] is 1.25 fold enrichment (6-mer frequency, TF over GST control); in experiment [8], 1.25 fold enrichment (6-mer frequency, TF over GST control).

GATTTC: the binding signal in experiment [1] is 1.57 fold enrichment (6-mer frequency, TF over GST control); in experiment [2], 1.73 fold enrichment (6-mer frequency, TF over GST control); in experiment [3] it was 1.79 fold enrichment (6-mer frequency, TF over GST control); in experiment [4] it was 1.66 fold enrichment (6-mer frequency, TF over GST control); in experiment [5], 1.56 fold enrichment (6-mer frequency, TF over GST control); in experiment [6], 2.07 fold enrichment (6-mer frequency, TF over GST control). Also, the binding signal in experiment [7] is 1.71 fold enrichment (6-mer frequency, TF over GST control); in experiment [8] it was 1.8 fold enrichment (6-mer frequency, TF over GST control).

For the sequence TGGAAA, the binding signal in experiment [1] is 1.08 fold enrichment (6-mer frequency, TF over GST control); in experiment [2] it was 1.2 fold enrichment (6-mer frequency, TF over GST control); in experiment [3], 1.1 fold enrichment (6-mer frequency, TF over GST control); in experiment [4], 1.04 fold enrichment (6-mer frequency, TF over GST control); in experiment [5], 1.19 fold enrichment (6-mer frequency, TF over GST control); in experiment [6], 1.12 fold enrichment (6-mer frequency, TF over GST control). For the same sequence, the binding signal was 1.08 fold enrichment (6-mer frequency, TF over GST control) in experiment [7] and 1.23 fold enrichment (6-mer frequency, TF over GST control) in experiment [8].

Turning to CTTGGC, the binding signal in experiment [1] is 1.35 fold enrichment (6-mer frequency, TF over GST control); in experiment [2], 1.15 fold enrichment (6-mer frequency, TF over GST control); in experiment [3], 1.03 fold enrichment (6-mer frequency, TF over GST control); in experiment [4] it was 1.14 fold enrichment (6-mer frequency, TF over GST control); in experiment [5], 1.24 fold enrichment (6-mer frequency, TF over GST control); in experiment [6] it was 1.12 fold enrichment (6-mer frequency, TF over GST control). Moreover, the binding signal in experiment [7] is 1.12 fold enrichment (6-mer frequency, TF over GST control); in experiment [8], 1.1 fold enrichment (6-mer frequency, TF over GST control).
